36 molecules from PubChem BioAssay (NCI) can be followed below.

Experiment in all cases: NCI-60 one-dose screen, 48 h (100 = growth as untreated, 0 = no growth, -100 = all killed)
Holding throughout (conditions): 10 µM

Test [1] has as its system BT-549 breast.
Test [2] deals with MDA-MB-435 melanoma.
The subject of test [3] is SW-620 colon.
Test [4] has as its system MCF7 breast.
In test [5] the test system is HCT-116 colon.
Test [6] has as its system HCC-2998 colon.
Test [7] relates to KM12 colon.

Molecules are shown by their SMILES. This is part of a sample that, as a whole, favours compounds with a hit. Of some 83,000 tested, about 20% had one in any assay.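 Percent growth is the endpoint: 0 to 100 indicates growth inhibition (40 means 60% inhibition), 0 means no net growth, and negative values indicate cell death.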 A number with no mark means an inactive call. Calls of active or inactive are those of the source. Rule for the calls: active = growth percent below 10; inactive = the rest.

Turning to `Nc1ncn([C@@H]2O[C@H](CO)[C@@H](O)[C@H]2O)c(=O)n1`, the growth is 16.3% in test [1]; 16.6% in test [2]; 35.6% in test [3]; 23.5% in test [4]; -31.5% (active) in test [5]; 11.7% in test [6]. Also, the growth in test [7] was 16.6%.
For the molecule `NC(=O)CC1(c2ccccc2)CCCCC1`, the growth in test [1] is 102%; in test [2], 109%; in test [3], 108%; in test [4], 96.4%; in test [5] it was 95.6%; in test [6] it was 102%. In test [7], the growth is 101%.
With `CCCN(CCC)CCC(O)c1cc2c(c3ccccc13)CCCC2` (configuration not stated), the growth was 92.5% in test [1]; 97.7% in test [2]; 94.1% in test [3]; 82.4% in test [4]; 70.3% in test [5]; 87.6% in test [6]. Moreover, the growth in test [7] was 101%.
Take `Cn1c([N+](=O)[O-])cnc1/C=C1\Oc2cc(Cl)ccc2C1=O`: the growth is -32.6% (active) in test [1]; -78% (active) in test [2]; -47.3% (active) in test [3]; 19% in test [4]; 3.24% (active) in test [5]; 4.36% (active) in test [6]. Also, the growth in test [7] was 1.65% (active).
As to `O=C(Nc1ccc(Cl)cc1)N1NC(c2ccc(Cl)cc2)C=C1c1ccccc1` (configuration not stated), the growth was 102% in test [1]; 103% in test [2]; 110% in test [3]; 89.6% in test [4]; 104% in test [5]; 97.5% in test [6]. The growth in test [7] is 96.3%.
As for `ClCC#CCSc1ncnc2c1ncn2CC#CCCl`, the growth is 27.5% in test [1]; 0.673% (active) in test [2]; 2.37% (active) in test [3]; 20.2% in test [4]; -49% (active) in test [5]; -24.9% (active) in test [6]. Also, the growth in test [7] was 6.96% (active).
For the molecule `COc1ccc2c(c1)O/C(=C\c1ncc([N+](=O)[O-])n1C)C2=O`, the growth was -36.8% (active) in test [1]; -78.1% (active) in test [2]; -20.8% (active) in test [3]; 1.94% (active) in test [4]; 0.959% (active) in test [5]; -58.8% (active) in test [6]. Further, in test [7], the growth was -37.7% (active).
Turning to `COC(=O)C(C(C[N+](=O)[O-])c1ccccc1)=P(c1ccccc1)(c1ccccc1)c1ccccc1` (configuration not stated), the growth was 93% in test [1]; 49.5% in test [2]; 69.8% in test [3]; 30.2% in test [4]; 4.02% (active) in test [5]; 101% in test [6]. For the same molecule, the growth in test [7] is 88.3%.
Turning to `Cc1cc2ccccc2nc1-c1ccccc1F`, the growth in test [1] is 92.2%; in test [2], 111%; in test [3] it was 106%; in test [4], 101%; in test [5], 102%; in test [6], 109%. Further, the growth in test [7] was 110%.
Turning to `Cc1cccc(NC2=C(C#N)C(=O)NC3(CCCC3)S2)c1`, the growth in test [1] is 102%; in test [2], 101%; in test [3], 103%; in test [4], 89.8%; in test [5] it was 105%; in test [6], 95.8%. In addition, in test [7], the growth is 104%.
On to `CCN(CC)CCOc1nc2ccccc2c2c1-c1ccc(OC)cc1C2=O`, for which the growth is 60.8% in test [1]; -6.62% (active) in test [2]; -13.3% (active) in test [3]; 0.376% (active) in test [4]; -93% (active) in test [5]; 14.8% in test [6]. Moreover, the growth in test [7] is -45.2% (active).
In the case of `O=C1NC(=O)N(Cc2ccccc2)CC1Br` (configuration not stated), the growth in test [1] is 94.5%; in test [2], 62.9%; in test [3], 51.7%; in test [4], 56.6%; in test [5], 28.1%; in test [6], 95.4%. Besides, the growth in test [7] is 106%.
On to `CCCCCCCCCCCCCCCCCC(=O)OCCCCCCC`, for which the growth was 110% in test [1]; 94.6% in test [2]; 97.5% in test [3]; 107% in test [4]; 118% in test [5]; 102% in test [6]. Moreover, the growth in test [7] is 97.6%.
Consider `COC(=O)C1(C)Cc2cc(OC(C)=O)c(OC(C)=O)cc2N1` (configuration not stated), for which the growth was 98.8% in test [1]; 73.9% in test [2]; 58.6% in test [3]; 51.7% in test [4]; 35.1% in test [5]; 112% in test [6]. Also, the growth in test [7] is 85.9%.
Regarding `Nc1c(C(=O)Nc2cccc(F)c2)sc2nc3c(cc12)C(=O)CCC3`, the growth in test [1] was 48.4%; in test [2] it was -43.8% (active); in test [3], 31.1%; in test [4] it was 11.9%; in test [5], 29%; in test [6] it was 23.4%. Further, the growth in test [7] is 28.9%.
For the molecule `Nc1c(C(=O)Nc2ccccc2)sc2nc3c(cc12)CCCC3`, the growth in test [1] was 66.6%; in test [2] it was -30.6% (active); in test [3], 34.4%; in test [4] it was 15.6%; in test [5], 25.5%; in test [6], 24.5%. The growth in test [7] was 31.1%.
For `CC1=C(N2CCOCC2)C(N2CCOCC2)=C(C)C(=O)C1=O`, the growth in test [1] is 110%; in test [2] it was 103%; in test [3] it was 105%; in test [4] it was 92.5%; in test [5], 108%; in test [6], 109%. In test [7], the growth is 105%.
As for `CN(C)C=Nc1cc(Cl)ccc1Cl`, the growth is 112% in test [1]; 97.9% in test [2]; 103% in test [3]; 101% in test [4]; 104% in test [5]; 108% in test [6]. Also, the growth in test [7] was 110%.
As for `CCN1CCC2(CC1)OC(c1ccccc1)C(c1ccccc1)O2` (configuration not stated), the growth is 110% in test [1]; 114% in test [2]; 102% in test [3]; 99.6% in test [4]; 95.1% in test [5]; 113% in test [6]. Further, in test [7], the growth is 115%.
As to `COC(=O)[C@@H]1[C@H](O)[C@H](C)[C@H](O)[C@@](C)(O)/C=C\C=C(C)C(=O)Nc2c(C)c(OC(C)=O)c3c(c2O)C(=O)C(C)=C2OCOC(=C23)C(C)=C[C@@](C)(O)[C@H](O)[C@@H](C)[C@H]1OC(C)=O`, the growth in test [1] was 105%; in test [2], 105%; in test [3], 124%; in test [4], 114%; in test [5], 114%; in test [6], 120%. Besides, the growth in test [7] is 112%.
With `Cc1ccc(-c2n[nH]c(=O)c3noc(-c4ccc(C)cc4)c23)cc1`, the growth is 38.3% in test [1]; -13.3% (active) in test [2]; 28% in test [3]; 20.2% in test [4]; 32.2% in test [5]; 70.3% in test [6]. Also, the growth in test [7] was 35.9%.
For `COc1ccc(-c2nc3ccccn3c2-c2nnc(-c3cc(OC)c(OC)c(OC)c3)o2)cc1`, the growth was 42.7% in test [1]; 96.2% in test [2]; 74.9% in test [3]; 63.4% in test [4]; 32.1% in test [5]; 85.4% in test [6]. Also, the growth in test [7] is 65%.
Turning to `Cc1cccc2c1O/C(=C\c1ccc([N+](=O)[O-])o1)C2=O`, the growth in test [1] was -68.5% (active); in test [2], -53.2% (active); in test [3], -68% (active); in test [4], -39.7% (active); in test [5], -53.2% (active); in test [6], -67.4% (active). In addition, in test [7], the growth is -34.2% (active).
For `CCN(CC)CCNc1ccc(CO)c2oc3cc(Cl)ccc3c(=O)c12`, the growth in test [1] is 94.9%; in test [2] it was 78.4%; in test [3] it was 71.3%; in test [4] it was 64.5%; in test [5], 58.6%; in test [6], 88.3%. Besides, the growth in test [7] is 98.6%.
Regarding `CN1c2ccccc2[C@]2(Cc3ccccc3)Cc3ccccc3N[C@H]12`, the growth in test [1] was 122%; in test [2], 117%; in test [3] it was 101%; in test [4] it was 94.1%; in test [5], 91.8%; in test [6], 103%. Besides, the growth in test [7] is 104%.
As for `COc1cc2nc(Nc3cccc(NC(C)=O)c3)nc(N)c2cc1OC`, the growth in test [1] is 118%; in test [2] it was 123%; in test [3], 95.9%; in test [4] it was 99.5%; in test [5], 95.9%; in test [6] it was 113%. Further, the growth in test [7] was 89.5%.
In the case of `COc1ccc(S(=O)(=O)NCCCNc2nccc(-c3c(-c4ccc(F)cc4)nc4sccn34)n2)cc1`, the growth was 70.6% in test [1]; 27.9% in test [2]; 74.8% in test [3]; 33.6% in test [4]; 42.1% in test [5]; 65.5% in test [6]. In addition, the growth in test [7] was 40.6%.
On to `O=[N+]([O-])c1ccc(Oc2cc(Cl)c(Cl)cc2Cl)c(C(F)(F)F)c1`, for which the growth in test [1] was 110%; in test [2], 95.6%; in test [3] it was 106%; in test [4], 97.9%; in test [5], 102%; in test [6], 123%. In test [7], the growth was 101%.
For the molecule `CCCCCCNC(=O)Oc1ccc(/C(=C(/CC)Cc2ccccc2)c2ccc(OCCN3CCCCC3)cc2)cc1`, the growth was 97.4% in test [1]; 89% in test [2]; 79.1% in test [3]; 28.8% in test [4]; 62.8% in test [5]; 87.3% in test [6]. Moreover, the growth in test [7] is 84%.
Consider `COc1ccc2nc3cc(Cl)ccc3c(NCCNCC(C)O)c2c1` (configuration not stated), for which the growth in test [1] is 88%; in test [2], 37.9%; in test [3] it was 19.9%; in test [4] it was 10.5%; in test [5], 13.1%; in test [6], 40.8%. In addition, the growth in test [7] is 25.5%.
Take `COc1cc(OC)cc(-c2cncn2-c2ccc(-c3nc4cc(OC)cc(OC)c4s3)cc2)c1`: the growth is 46.6% in test [1]; -16.3% (active) in test [2]; 48.2% in test [3]; 20.9% in test [4]; 36.8% in test [5]; 70.2% in test [6]. Besides, the growth in test [7] was 38.5%.
Regarding `COc1cc2cc3c(nc2cc1OC)CCN3Cc1ccc(NC(=O)Nc2cc(C(F)(F)F)cc(C(F)(F)F)c2)cc1`, the growth is 106% in test [1]; 76.4% in test [2]; 88.3% in test [3]; 49.3% in test [4]; 66.7% in test [5]; 83.4% in test [6]. Moreover, in test [7], the growth was 68.6%.
In the case of `COc1cc(-c2nc(-c3nnc(-c4ccccc4Cl)o3)c3ccccn23)cc(OC)c1OC`, the growth was 89.5% in test [1]; 100% in test [2]; 104% in test [3]; 81.9% in test [4]; 97% in test [5]; 94.7% in test [6]. In addition, the growth in test [7] is 80.5%.
On to `COc1ccc(-c2nn(-c3cccc(NC(=O)c4ccc(N5CCOCC5)c(C(F)(F)F)c4)c3)cc2-c2ccncc2)cc1Cl`, for which the growth is 67.9% in test [1]; 30% in test [2]; 83.3% in test [3]; 53% in test [4]; 55.5% in test [5]; 67.6% in test [6]. The growth in test [7] was 43.7%.
`O=C(O)CC(Cl)C(Cl)CC(=O)O` (configuration not stated): the growth is 97.5% in test [1]; 93.8% in test [2]; 103% in test [3]; 105% in test [4]; 111% in test [5]; 110% in test [6]. In test [7], the growth was 101%.
Take `O=C(Nc1cccc(-n2cc(-c3ccncc3)c(-c3cc(O)cc(Cl)c3)n2)c1)Nc1ccc(Cl)c(C(F)(F)F)c1`: the growth was 47.6% in test [1]; 9.57% (active) in test [2]; -33.6% (active) in test [3]; 13.4% in test [4]; 6.95% (active) in test [5]; 34.3% in test [6]. In addition, the growth in test [7] is 15.1%.
